Data as given in the supplement of paper PMC10646978.
± gives the standard deviation.

Columns and labels:
Conditions in all cases: modulator concentration 10 µM
[1] = tested on: RAW-Dual (murine macrophage reporter line); test: NF-kB reporter (SEAP) activity fold change vs agonist alone; higher = enhanced NF-kB activity
Summary of the method: (§1)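 RAW-Dual murine macrophage reporter cells were plated at 50 000 per well in 384-well plates, pin-transferred compound to 10 μM final, and pre-incubated for 1 hour at 37 °C before a PRR agonist was added and the cells incubated overnight. NF-κB activity was read from supernatant SEAP with QUANTI-Blue at 620 nm absorbance, and IRF activity from Lucia luciferase with QUANTI-Luc by luminescence. Each signal was expressed as fold change by dividing by the mean agonist-only control on the same plate. Two replicate plates were averaged, with errors obtained by propagation.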

[2] = tested on: RAW-Dual (murine macrophage reporter line); test: IRF reporter (Lucia luciferase) activity fold change vs agonist alone; higher = enhanced IRF activity
Summary of the method: as §1

[3] = tested on: RAW-Dual (murine macrophage reporter line); test: viability score (confluency relative to resting cells, overnight) (fraction); higher = more viable, active = viable (0.7 or more)
Summary of the method: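 In 384-well plates, RAW-Dual macrophages received compound at a final 10 μM overnight. Two confluency masks were then made with IncuCyte software from IncuCyte images of all imaged wells. The viability score is defined as confluency relative to resting cells. Passing the cutoff required both masks to lie above 70% of resting cells.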

[4] = agonist: CpG ODN 1826 0.5 ug/mL

Structure (SMILES)	NF-kB reporter [1, 4]	NF-kB reporter ([1]; agonist: LPS 0.1 ug/mL)	NF-kB reporter ([1]; agonist: MPLA […])	IRF reporter ([2]; agonist: 3'3'-cGAMP 10 ug/mL)	IRF reporter ([2]; agonist: LPS 0.1 ug/mL)	IRF reporter ([2]; agonist: MPLA […])	viability score [3]
Cl.Nc1ccn([C@@H]2O[C@H](CO)[C@@H](O)C2(F)F)c(=O)n1	1.3 ± 0.31	0.921 ± 0.05	1.29 ± 0.087	1.25 ± 0.063	1.51 ± 0.17	1.32 ± 0.21	0.173 (inactive)
CCC(=O)N(CCC(c1ccccc1OC)C1CCOC(C)(C)C1)Cc1ccc(OC)cc1 (stereo unspecified)	0.907 ± 0.072	0.986 ± 0.059	0.938 ± 0.056	1.04 ± 0.055	1.23 ± 0.29	1.04 ± 0.088	1.01 (active)
O=C1CCC(=O)N1CC(O)Cn1c2ccc(Cl)cc2c2cc(Cl)ccc21 (stereo unspecified)	0.671 ± 0.035	0.816 ± 0.065	0.896 ± 0.05	0.839 ± 0.04	1.24 ± 0.25	1.19 ± 0.39	0.922 (active)
Cc1cccc(C(=O)ON=C(c2ccncc2)c2ccc([N+](=O)[O-])cc2)c1	0.806 ± 0.07	0.838 ± 0.039	1.06 ± 0.099	1.03 ± 0.068	1.43 ± 0.083	1.61 ± 0.14	1 (active)
CS(=O)(=O)O.Cc1ccc(NC(=O)c2ccc(CN3CCN(C)CC3)cc2)cc1Nc1nccc(-c2cccnc2)n1	0.119 ± 0.03	1.27 ± 0.28	1.89 ± 0.17	0.201 ± 0.0064	0.97 ± 0.18	1.75 ± 0.3	0.957 (active)
COc1cc2c(cc1OC)C(=O)C(CC1CCN(Cc3ccccc3)CC1)C2 (stereo unspecified)	0.586 ± 0.14	0.954 ± 0.058	1.05 ± 0.066	0.797 ± 0.027	0.813 ± 0.096	0.897 ± 0.11	0.99 (active)
CC(=O)Nc1cccs1	1.09 ± 0.14	1.06 ± 0.072	0.986 ± 0.035	0.944 ± 0.12	1.07 ± 0.11	1.04 ± 0.078	0.998 (active)
Cc1cc(C(=O)N2CCC(Oc3cccc4cccnc34)CC2)c(C)o1	1.1 ± 0.073	1.1 ± 0.12	0.81 ± 0.066	1.02 ± 0.092	1.07 ± 0.15	1.07 ± 0.23	1.01 (active)
CCc1ccccc1N(CC(=O)Nc1ccc(Cl)cc1C)S(C)(=O)=O	0.842 ± 0.087	1.05 ± 0.068	0.893 ± 0.047	0.88 ± 0.12	1.08 ± 0.14	0.876 ± 0.18	1 (active)
O=S(=O)(c1ccc(Cl)cc1)N1CCN(C2CC3CCC2C3)CC1 (stereo unspecified)	0.926 ± 0.062	0.994 ± 0.061	0.972 ± 0.068	1.02 ± 0.037	1.42 ± 0.14	1.24 ± 0.13	0.984 (active)
O=C(Cn1ncccc1=O)N1Cc2cnc(N3CCOCC3)nc2C1	0.942 ± 0.082	1.1 ± 0.1	0.938 ± 0.042	0.956 ± 0.058	1.16 ± 0.21	1.09 ± 0.31	0.998 (active)
CCOC(=O)c1ncn2c1CN(C)C(=O)c1cc(F)ccc1-2	1.26 ± 0.22	1.03 ± 0.28	0.975 ± 0.058	0.912 ± 0.029	1.2 ± 0.27	1.16 ± 0.088	0.995 (active)
O=Cc1ccc(OC(=O)c2cccc(C(=O)Oc3ccc(C=O)cc3)c2)cc1	0.813 ± 0.064	0.851 ± 0.052	1.02 ± 0.092	0.975 ± 0.064	1.52 ± 0.088	1.69 ± 0.14	0.989 (active)
CCCCOc1ccc(C(=O)Nc2cc(-c3nc4ccccc4o3)ccc2OC)cc1	1.08 ± 0.066	1.08 ± 0.089	0.965 ± 0.025	0.965 ± 0.042	1.06 ± 0.049	1.02 ± 0.098	1 (active)
CC(C)(C)C(=O)NCc1cccnc1-c1cccnc1	0.968 ± 0.052	1.02 ± 0.1	0.892 ± 0.047	0.972 ± 0.052	0.982 ± 0.061	0.97 ± 0.13	1.01 (active)
COC(=O)C1=CN(CC2CCCO2)C=C(C(=O)OC)C1c1ccsc1 (stereo unspecified)	0.898 ± 0.087	0.845 ± 0.057	1.12 ± 0.13	0.895 ± 0.041	1.41 ± 0.082	1.43 ± 0.18	1.01 (active)
O=C(NCCNC(=O)c1ccccc1Cl)c1ccc(NC(=O)C2CC2)cc1	0.924 ± 0.04	1.01 ± 0.084	1.67 ± 0.56	1.02 ± 0.052	1.36 ± 0.25	1.69 ± 0.5	0.98 (active)
CN(C)CCS(=O)c1ccccc1 (stereo unspecified)	0.955 ± 0.08	0.907 ± 0.071	1.16 ± 0.21	0.983 ± 0.038	1.32 ± 0.23	1.39 ± 0.27	1.04 (active)
